Active and inactive are the calls of the source.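 Rule for the calls: active = RAM network inhibition above 8.4% in each of two replicates, 3 SD over the compound average; inconclusive = above 8.4% inhibition in only one replicate; inactive = 8.4% inhibition or less in each replicate.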
Assay: RAM signaling pathway blockade in yeast – S. cerevisiae, Pdr1DBD-CYC8 efflux-inhibited sensitized strain, primary screen (AID 1298);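 note: 0% = DMSO untreated cells without growth and 100% = 10 µM 1-NA-PP1 full growth; higher means more yeast growth rescued from 5-FOA killing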
Conditions: S. cerevisiae cbk1-as DSE1-URA3 strain, 5-FOA growth OD615, 2 d; at 50 µM; hits give high values

SMILES | RAM network inhibition
COc1ccc(NC(=O)c2ccc3c(c2)n(C)c(=O)n3C)cc1 | 4.75% (inactive)
O=C(O)COc1ccc2c(c1)OCCO2 | -0.47% (inactive)
O=C(Nc1cccc(Br)c1)c1cc2ccccc2o1 | 3.48% (inactive)
CC1(C)Cc2ccccc2-c2nc(NCCO)n(-c3ccccc3)c(=O)c21 | 3.93% (inactive)
C=C(C)CSc1nc2c(cc1C#N)CCC2 | 1.58% (inactive)
CCC1Oc2nc(SC)nnc2-c2ccccc2N1C(=O)c1ccccc1 (stereo not drawn) | 3.93% (inactive)
COC(=O)c1ccccc1NC(=O)CS(=O)(=O)Cc1nc(-c2ccc(C)cc2)oc1C | 4.03% (inactive)
O=C1CC(c2ccccc2)C(C(=O)Nc2ccccc2F)N1 (stereo not drawn) | 4.18% (inactive)
O=C(CCSCCc1ccccn1)Nc1nccs1 | 0.66% (inactive)
CCN(CCNS(=O)(=O)c1ccc2c(c1)oc(=O)n2C)c1ccccc1 | 1.2% (inactive)
O=C(CN(Cc1ccccc1)S(=O)(=O)c1ccccc1)NC1CC1 | 0.45% (inactive)
O=C(Nc1cccc(F)c1)c1ccc(S(=O)(=O)N2CCCC2)cc1 | -0.43% (inactive)
N#Cc1cccc(NC(=O)CC2CCCCC2)c1 | 2.76% (inactive)
O=S(=O)(NC1c2cccc3cccc(c23)C1N1CCNCC1)c1ccccc1 (stereo not drawn) | 2.72% (inactive)
CC(C)N(Cc1nc(-c2ccccc2)no1)C(=O)Cc1ccccc1 | 2.86% (inactive)
COc1cc(NC(=O)c2cc(-c3cccc(O)c3)on2)cc(OC)c1OC | 6.05% (inactive)
Cc1cccc(NC(=O)CC2SC(=NC3CCCCC3)NC2=O)c1 (stereo not drawn) | 4.77% (inactive)
CCSc1nnc(Cn2c(=O)sc3ccccc32)n1-c1ccc(OC)cc1 | 9.11% (inactive)
Cn1c(=O)oc2cc(S(=O)(=O)N3CCC(N4CCCCC4)CC3)ccc21 | 1.06% (inactive)
CN(C(=O)c1cnc2n(c1=O)CCS2)C1CCCCC1 | 3.96% (inactive)
COc1cc(OC)c(C2CC(=O)N3CN(C)CSC3=C2C#N)cc1OC (stereo not drawn) | 9.58% (inactive)
CCn1nnc(NC(=O)c2ccc(C(C)(C)C)cc2)n1 | -0.37% (inactive)
Cc1cc2nsnc2c(S(=O)(=O)NCC(=O)O)c1C | 0.2% (inactive)

— PubChem BioAssay
